Experimental data from the supplement of paper PMC6555819.

These sequences were tested on RARb homodimer (NR concentration 270 nM) (assay: PBM binding z-score (relative to random genomic background probes); higher = stronger binding; sequences stand for … in GC…GCGATTGACAGCGTAGAATGAAGG).
Procedure, shortened: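 Scanned fluorescence from custom Agilent 4×180K protein-binding microarrays was regression-normalized. Binding z-scores use random background probes as reference. Ligand-free nuclear receptor dimers were incubated on the arrays for 1 h and detected with antibodies against each partner (one per run).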

Sequence | PBM binding z-score
CCTACTGGGTCATCAGGTCATTGATATCAACGTT | 4.25
TAGACTAGGTCATGGGCCAGTATACCACGCGAAC | 2.68
TCTTGTAAATCAAGCAGGTTAAGAAAGCCTGAGT | 0.102
TCATATAGCTAATACAGGTGAAAGTCGGCATCTA | -0.00242
GTAGACAGGTGAAACGCAGGTAACTCAGGGTGGC | 0.348
CAGCCTAGGTCAGGGCCAGTATCGGAGGAACGTT | 2.85
ATCTCTAGGTAAGACTCTGTTCAGTGAAGAACGC | 0.515
TCGAGTAGGTTAGGTGCATTCAGAATGGCGTCGA | 0.197
TCATCTAGGTAAATGCTAGGTGAAAGTCCGATCT | 0.149
CCGAGTAGGTTATGCGGCATTCAGGCAACGGTGA | 0.275
TCTTGTAGATCAACAGGATGTTAAGAAAGATCGA | -0.63
TCGAGTAGGTCAGTCGGGGCATTCAGCCAACATA | 2.3
CCTACTGGGCCAAAAAGGTTATTGATGCCGATAA | 1.36
CGTCCAAGGTCACAGGTCAGTGAAGAGATGACGG | 5.03
TCATATAGGTAGAAGGTGAAAGTCGGTGTGGTAA | 1.02
ATCGAAAGGTCGAGGTAAGTATAGAGAAAGGGAA | 2.39
CGTCCAAGGTCAGCAGGTCAGTGAGAGCGACGTG | 5.13
TCATATAGGGAAAAGGTGAAAGTCGGTGTGGTAA | 2.04
ACTATTAGTTGACTTAGGGCAACCAATACGACGC | 1.15
ACTAGCAGGCCAAGCGTCACTCAAGATTAGTCCG | -0.0548

Sequence | PBM binding z-score
AATACAGGGTCATCGTAGGCCTGAGTACGCACAG | 3.36
ACTATTAGTTGACTTATGGCAACCGATACGACGC | 0.102
TTACCAAGGTGAGCTGAGGTCGTTGGTCCAACTC | 1.6
CCTACTGGGCCATTCAGAGTTCATTGATCATATG | 2.64
TCTTGTAGATCAACAGGAGGTTAAGAAAGATCGA | 0.548
AGAATGAGGTTATACGTAGAGCAGGGAAGAAAGT | 0.854
ACTAGTTGGTCAGCTGAGTTCACACACAATTCGG | 2.53
CAGCCTAGGTCAGGCCCAGTATAGGAGGAACGTT | 2.11
CGTCCAAGGTCATAGGAGGTCAGTGCAGACAGAT | 4.94
GTACCAAGGTCAATAGGTCGTTGATGAGTAGGCG | 4.86
ATCTCTAGTTAAGACTCAGTTCAGTGAAGAACGC | 0.624
CCTAGCAGGCCAATCTGGGTAACTCAAGGCTTGA | -0.251
GCTAGTTGGTCAGTAAAAGGCCACACACCGGTCG | 1.83
CCTAGTTGGTCAGGAGGTCACACACCGGATATGA | 4.56
CCTCGGAGGACAACTGGAGGTCAGAGCTGCCAGA | 3.7
ATATGTAGGTTAGCTGGGATCATTCAGACTAGGC | 0.428
AGTCAAAGTGCAGGACGAGGTAACGTAAAGCACG | 0.382
GCAGACAGGTGAAACGCAGGTAGCTCAGGGTGGC | -0.0117
AGCGAAAGGTCGACGAGGTGAGTATACACCGTTT | 2.99
TACCCTAGGTCAGATCGGGCCAGTATACGCTATA | 2.63
